# Assays:
# Assay in all cases: DAPPL (digital affinity profiling via proximity ligation, sequencing); 10 mM Tris-HCl pH 7.5, 50 mM NaCl, 1 mM DTT, 4% glycerol, room temperature, 30 min; GST-TFs on glutathione beads, 16-mer random dsDNA library, 0.1% formaldehyde crosslink after washing; high values mean tight binding
# Settings in all cases: protein: recombinant; tags: N-terminal GST; dsDNA, one strand shown
# ELF4 = ELF4 (Homo sapiens, UniProt Q99607 1-663)
# Procedure, shortened: (§1)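 Pools were built from human transcription factors expressed in yeast as GST fusions, captured on glutathione beads and DNA-barcoded, along with a tag-only sample. Incubation with 200 nmole of a 16-mer random double-stranded DNA library lasted 30 min at room temperature in Tris/NaCl/DTT/glycerol buffer, and was followed by washing, 0.1% formaldehyde crosslinking, proximity ligation, PCR amplification and Illumina NextSeq500 sequencing. Binding signal is the quotient of each hexamer's read frequency for a factor and its frequency for the tag-only sample.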
# ETV2 = biological target: T1, ETV2 (Homo sapiens, UniProt O00321 1-342)
# T1 sequence: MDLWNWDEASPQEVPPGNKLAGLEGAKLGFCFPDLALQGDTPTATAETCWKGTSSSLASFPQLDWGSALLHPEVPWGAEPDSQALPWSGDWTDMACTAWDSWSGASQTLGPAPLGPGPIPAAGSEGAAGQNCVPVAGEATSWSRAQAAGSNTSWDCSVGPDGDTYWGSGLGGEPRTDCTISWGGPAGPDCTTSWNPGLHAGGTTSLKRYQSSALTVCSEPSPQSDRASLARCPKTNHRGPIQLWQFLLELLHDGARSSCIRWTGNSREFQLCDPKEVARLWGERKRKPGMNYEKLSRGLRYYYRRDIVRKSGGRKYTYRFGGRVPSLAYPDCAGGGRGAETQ
# Procedure, shortened: as §1
# ELF3 = biological target: T2, ELF3 (Homo sapiens, UniProt P78545 1-371)
# T2 sequence: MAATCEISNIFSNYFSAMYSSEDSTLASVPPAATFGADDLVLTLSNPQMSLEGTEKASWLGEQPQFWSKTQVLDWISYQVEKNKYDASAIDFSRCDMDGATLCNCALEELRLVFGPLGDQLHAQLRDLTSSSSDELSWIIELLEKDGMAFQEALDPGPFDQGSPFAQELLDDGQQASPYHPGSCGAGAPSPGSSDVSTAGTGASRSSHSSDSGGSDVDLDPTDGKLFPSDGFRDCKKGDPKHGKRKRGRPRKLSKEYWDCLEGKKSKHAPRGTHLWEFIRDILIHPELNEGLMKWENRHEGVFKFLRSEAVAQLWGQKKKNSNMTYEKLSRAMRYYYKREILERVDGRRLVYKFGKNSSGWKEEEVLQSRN
# Procedure, shortened: as §1
# ETV1 = ETV1 (Homo sapiens, UniProt P50549 1-477)
# Chain of ETV1 (P50549 whole entry): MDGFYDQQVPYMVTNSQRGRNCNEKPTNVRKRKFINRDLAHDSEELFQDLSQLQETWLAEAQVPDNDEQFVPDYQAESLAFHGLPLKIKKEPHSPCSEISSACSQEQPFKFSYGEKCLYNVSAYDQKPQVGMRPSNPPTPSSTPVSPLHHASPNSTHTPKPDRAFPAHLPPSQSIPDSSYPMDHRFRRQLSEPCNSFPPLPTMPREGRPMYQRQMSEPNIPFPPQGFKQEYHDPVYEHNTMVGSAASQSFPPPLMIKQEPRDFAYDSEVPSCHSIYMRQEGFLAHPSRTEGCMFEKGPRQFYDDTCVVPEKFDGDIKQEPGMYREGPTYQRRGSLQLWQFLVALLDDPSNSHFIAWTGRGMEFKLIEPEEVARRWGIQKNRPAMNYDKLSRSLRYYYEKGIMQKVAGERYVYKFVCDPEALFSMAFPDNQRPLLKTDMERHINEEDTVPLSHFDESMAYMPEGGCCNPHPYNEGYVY
# Procedure, shortened: as §1
# ERF = biological target: T3, ERF (Homo sapiens, UniProt P50548 1-548)
# T3 sequence: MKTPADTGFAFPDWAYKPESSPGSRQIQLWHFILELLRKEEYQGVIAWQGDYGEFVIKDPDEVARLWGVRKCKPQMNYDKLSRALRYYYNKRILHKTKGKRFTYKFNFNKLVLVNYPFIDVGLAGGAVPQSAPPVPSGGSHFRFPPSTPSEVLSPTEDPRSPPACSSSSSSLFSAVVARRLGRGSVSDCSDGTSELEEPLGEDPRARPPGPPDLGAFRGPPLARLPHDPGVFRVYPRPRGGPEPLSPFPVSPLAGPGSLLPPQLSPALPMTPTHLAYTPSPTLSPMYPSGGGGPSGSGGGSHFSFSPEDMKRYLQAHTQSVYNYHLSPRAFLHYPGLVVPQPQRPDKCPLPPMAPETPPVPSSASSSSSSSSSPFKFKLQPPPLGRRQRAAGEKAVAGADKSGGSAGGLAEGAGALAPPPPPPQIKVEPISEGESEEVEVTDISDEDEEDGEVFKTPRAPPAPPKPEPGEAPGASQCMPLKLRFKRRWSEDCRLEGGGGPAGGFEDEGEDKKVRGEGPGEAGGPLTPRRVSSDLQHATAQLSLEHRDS
# Procedure, shortened: as §1
# ETV3L = biological target: T4, ETV3L (Homo sapiens, UniProt Q6ZN32 1-361)
# T4 sequence: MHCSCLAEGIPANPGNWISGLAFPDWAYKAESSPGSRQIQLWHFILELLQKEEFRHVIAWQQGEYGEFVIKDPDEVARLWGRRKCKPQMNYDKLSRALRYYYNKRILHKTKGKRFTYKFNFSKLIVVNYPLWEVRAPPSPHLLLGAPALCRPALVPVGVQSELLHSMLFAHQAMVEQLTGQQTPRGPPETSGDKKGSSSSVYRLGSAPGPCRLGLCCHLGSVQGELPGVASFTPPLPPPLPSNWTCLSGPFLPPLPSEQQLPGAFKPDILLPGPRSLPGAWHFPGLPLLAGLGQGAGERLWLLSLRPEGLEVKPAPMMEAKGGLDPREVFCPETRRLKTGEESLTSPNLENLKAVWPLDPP
# Procedure, shortened: as §1
# ETS2 = biological target: T5, ETS2 (Homo sapiens, UniProt P15036 1-469)
# T5 sequence: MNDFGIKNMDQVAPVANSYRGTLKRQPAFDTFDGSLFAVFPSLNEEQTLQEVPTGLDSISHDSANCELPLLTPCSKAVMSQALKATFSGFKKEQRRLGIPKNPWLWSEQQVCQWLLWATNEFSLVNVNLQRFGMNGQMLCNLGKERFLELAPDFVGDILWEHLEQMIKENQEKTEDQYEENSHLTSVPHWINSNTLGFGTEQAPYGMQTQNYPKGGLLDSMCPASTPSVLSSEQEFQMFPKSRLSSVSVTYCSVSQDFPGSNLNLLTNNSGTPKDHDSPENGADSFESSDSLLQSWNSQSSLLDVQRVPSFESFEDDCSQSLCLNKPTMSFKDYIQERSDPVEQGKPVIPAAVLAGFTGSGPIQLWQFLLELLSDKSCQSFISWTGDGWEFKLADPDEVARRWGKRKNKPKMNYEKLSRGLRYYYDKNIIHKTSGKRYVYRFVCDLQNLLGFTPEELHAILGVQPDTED
# Procedure, shortened: as §1
# ETV7 = biological target: T6, ETV7 (Homo sapiens, UniProt Q9Y603 1-341)
# T6 sequence: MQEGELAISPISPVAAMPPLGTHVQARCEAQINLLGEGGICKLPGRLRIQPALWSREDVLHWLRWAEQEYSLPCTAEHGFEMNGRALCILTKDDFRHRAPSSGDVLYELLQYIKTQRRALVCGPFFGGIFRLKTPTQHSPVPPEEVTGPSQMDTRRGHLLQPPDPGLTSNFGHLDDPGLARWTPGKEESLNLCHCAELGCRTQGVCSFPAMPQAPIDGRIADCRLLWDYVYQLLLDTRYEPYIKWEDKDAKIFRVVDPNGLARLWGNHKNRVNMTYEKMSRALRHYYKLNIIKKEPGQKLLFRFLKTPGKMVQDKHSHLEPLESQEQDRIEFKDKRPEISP
# Procedure, shortened: as §1
# ETV3 = biological target: T7, ETV3 (Homo sapiens, UniProt P41162-2 1-143)
# T7 sequence: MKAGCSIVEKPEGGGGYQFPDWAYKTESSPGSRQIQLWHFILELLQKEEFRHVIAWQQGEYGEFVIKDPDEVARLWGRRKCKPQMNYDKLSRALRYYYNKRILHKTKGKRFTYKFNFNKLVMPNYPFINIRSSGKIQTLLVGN
# Procedure, shortened: as §1
# ETV6 = ETV6 (Homo sapiens, UniProt P41212 1-452)
# Chain of ETV6 (P41212 whole entry): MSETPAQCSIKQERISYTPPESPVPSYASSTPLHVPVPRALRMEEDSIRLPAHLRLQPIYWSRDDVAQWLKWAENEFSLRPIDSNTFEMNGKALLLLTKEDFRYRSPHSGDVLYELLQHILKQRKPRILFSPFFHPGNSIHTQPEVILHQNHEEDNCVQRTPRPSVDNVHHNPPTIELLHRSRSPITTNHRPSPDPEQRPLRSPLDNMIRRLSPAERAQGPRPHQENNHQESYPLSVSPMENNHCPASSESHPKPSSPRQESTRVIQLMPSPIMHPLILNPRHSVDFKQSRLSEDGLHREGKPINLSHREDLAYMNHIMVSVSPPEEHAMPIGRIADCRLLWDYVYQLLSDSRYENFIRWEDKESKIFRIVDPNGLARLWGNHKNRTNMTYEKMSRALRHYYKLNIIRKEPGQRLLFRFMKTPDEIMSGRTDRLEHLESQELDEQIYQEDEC
# Procedure, shortened: as §1
# Chain of ELF4 (Q99607 whole entry, the tested form may be a part): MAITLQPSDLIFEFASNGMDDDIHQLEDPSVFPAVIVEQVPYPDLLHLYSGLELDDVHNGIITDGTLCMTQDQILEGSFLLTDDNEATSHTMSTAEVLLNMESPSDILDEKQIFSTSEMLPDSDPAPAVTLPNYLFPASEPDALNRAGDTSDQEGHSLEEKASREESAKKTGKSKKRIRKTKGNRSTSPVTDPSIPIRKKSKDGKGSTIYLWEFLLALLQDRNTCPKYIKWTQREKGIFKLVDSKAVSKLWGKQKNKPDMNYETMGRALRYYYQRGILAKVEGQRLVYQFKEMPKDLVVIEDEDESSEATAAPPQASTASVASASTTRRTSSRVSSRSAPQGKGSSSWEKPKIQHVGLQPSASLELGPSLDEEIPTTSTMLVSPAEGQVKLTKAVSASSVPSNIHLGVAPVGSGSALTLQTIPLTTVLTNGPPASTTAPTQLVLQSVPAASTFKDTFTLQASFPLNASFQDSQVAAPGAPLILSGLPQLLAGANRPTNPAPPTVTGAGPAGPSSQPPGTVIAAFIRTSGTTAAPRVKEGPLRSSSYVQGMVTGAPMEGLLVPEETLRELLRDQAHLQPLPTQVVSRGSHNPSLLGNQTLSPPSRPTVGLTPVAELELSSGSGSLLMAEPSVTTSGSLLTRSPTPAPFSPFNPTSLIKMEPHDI
sequence,measurement,setting,value
TGTAAC,binding signal,ELF4,"1.2 fold enrichment (6-mer frequency, TF over GST control)"
same,binding signal,ETV2,"1.21 fold enrichment (6-mer frequency, TF over GST control)"
same,binding signal,ELF3,"1.22 fold enrichment (6-mer frequency, TF over GST control)"
same,binding signal,ETV1,"1.28 fold enrichment (6-mer frequency, TF over GST control)"
same,binding signal,ERF,"1.23 fold enrichment (6-mer frequency, TF over GST control)"
same,binding signal,ETV3L,"1.15 fold enrichment (6-mer frequency, TF over GST control)"
same,binding signal,ETS2,"1.32 fold enrichment (6-mer frequency, TF over GST control)"
same,binding signal,ETV7,"1.18 fold enrichment (6-mer frequency, TF over GST control)"
same,binding signal,ETV3,"1.24 fold enrichment (6-mer frequency, TF over GST control)"
same,binding signal,ETV6,"1.2 fold enrichment (6-mer frequency, TF over GST control)"
